Bioassay records: PubChem BioAssay, several laboratories
This is a sample that favours compounds with a hit; in the whole collection about 0.56% have one here.
Bcl-B Bim block – inhibitors of Bim-Bcl-B binding, primary screen, biochemical, multiplexed, human Bcl-2 family; Bcl-2-like protein 10 (Homo sapiens), Q9HD36; bead-based flow cytometry, Bim peptide-Bcl-B binding; inhibition, % at 10 µM; actives 0.073% (n = 190,000); AID 951, 2007;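 also: 0% = tracer peptide without compound and 100% = reference inhibitor peptide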
Bcl-XL Bim block – inhibitors of Bim-Bcl-XL binding, primary screen, biochemical, multiplexed, bead flow cytometry, human Bcl-XL | Bcl-2-like protein 1 (Homo sapiens), Q07817 | Bim peptide-Bcl-XL binding, fluorescence | inhibition, % at 10 µM | actives 0.04% (n = 190,000) | AID 1007, 2008
Bfl-1 Bim block – inhibitors of Bim binding to Bfl-1, primary screen, biochemical, multiplexed, bead-based flow cytometry | AID 1008, 2008 | inhibition, % at 10 µM | Bim-Bfl-1 binding inhibition | actives 0.12% (n = 190,000);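 also: 0% = wells without compound plus tracer and 100% = blocker peptide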
Arbovirus anti – antivirals against arbovirus infection, primary screen, cell-based, full library, 10K replicate subset; arbovirus infection cell-based antiviral screen; inhibition, % at 10 µM; actives 0.37% (n = 200,000); AID 1251, 2008; in the data active = inhibition above about 30%
Bcl-W Bim block – inhibitors of Bim binding to Bcl-W, primary screen, biochemical, multiplexed, bead-based flow cytometry; Bim peptide-Bcl-W binding; Bcl-2-like protein 2 (Homo sapiens), Q92843; inhibition, % at 10 µM; actives 0.02% (n = 190,000);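 also: 0% = bound tracer without compound and 100% = peptide blocker; higher means less fluorescent Bim peptide bound to Bcl-W beads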
Target sequence (Q92843 whole entry, looked up): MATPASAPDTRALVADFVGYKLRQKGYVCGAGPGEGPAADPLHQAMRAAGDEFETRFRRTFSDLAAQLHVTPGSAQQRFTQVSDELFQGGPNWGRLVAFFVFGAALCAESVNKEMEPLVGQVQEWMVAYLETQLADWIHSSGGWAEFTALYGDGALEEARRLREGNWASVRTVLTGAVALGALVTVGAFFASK
Bim-Bcl-2 – inhibitors of Bim-Bcl-2 binding, primary screen, biochemical, multiplexed, human Bcl-2 family; Apoptosis regulator Bcl-2 (Homo sapiens), P10415; Bead-based flow cytometry, Bim peptide-Bcl-2 binding; inhibition, % at 10 µM; actives 0.06% (n = 190,000); in the data active = inhibition above about 40%;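 also: 0% = no compound wells with probe peptide and 100% = reference peptide inhibitor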
Target sequence (P10415 whole entry, looked up): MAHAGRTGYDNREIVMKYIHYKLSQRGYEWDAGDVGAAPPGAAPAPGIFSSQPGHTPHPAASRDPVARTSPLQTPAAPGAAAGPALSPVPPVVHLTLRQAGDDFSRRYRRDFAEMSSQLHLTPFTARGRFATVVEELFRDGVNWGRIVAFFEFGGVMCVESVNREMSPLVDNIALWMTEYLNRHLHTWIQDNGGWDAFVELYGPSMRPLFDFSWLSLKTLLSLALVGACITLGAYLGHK
Active calls of the source: *. Rule as the data show it, unless noted: active = inhibition above about 40%.

SMILES | Bcl-B Bim block | Bcl-XL Bim block | Bfl-1 Bim block | Arbovirus anti | Bcl-W Bim block | Bim-Bcl-2
CN(C)CCNC(=O)C(=O)C1C(=O)Nc2ccccc21 (configuration not stated) | 70* | 0 | 52* | 4 | -6 | 78*
Cc1ccc(-n2cccc2/C=C2/C(=N)N3C(=NC2=O)SN=C3S(C)(=O)=O)cc1Cl | 12 | 12 | 10 | 34* | 11 | 17
CCN(CC)c1ccc(CN2CCCCCC2)cc1 | -2 | 0 | -1 | -6 | -1 | 0
CCc1nnc(NC(=O)CSc2ccc(-c3ccccc3OC)nn2)s1 | -5 | -3 | -6 | 26 | -1 | -6
Cc1ccc(NC(=O)c2cncc(Br)c2)c(O)c1 | -1 | -4 | -3 | 39* | -2 | -3
Cc1ccc2nc(N3C(=O)C(O)=C(C(=O)c4ccc(C)o4)C3c3cccc(O)c3)sc2c1 (configuration not stated) | -2 | 0 | 3 | 76* | -1 | 0
CCOC(=O)c1cc(C)sc1NC(=O)C(c1ccccc1)c1ccccc1 | -1 | -3 | 0 | -5 | 0 | -1
O=C(O)c1ccc(-c2nc(-c3ccc(Cl)cc3)cs2)cc1 | -8 | -3 | -12 | 41* | -2 | -8
O=C(NC(=S)NCCC1=CCCCC1)c1ccccc1Br | -5 | -4 | -4 | 37* | -1 | -6
Cc1ccc(C2C=C(c3ccc4c(c3)OCO4)Nc3ncnn32)cc1 (configuration not stated) | 0 | -1 | -1 | 85* | 0 | 1
COc1ccc(-c2c3c(cc(C)[n+]2[O-])oc2ccc(OC)cc23)cc1 | -6 | -6 | 0 | 40* | -4 | -6
CC(C)(C)OC(=O)N1CCC(c2cc(=O)n3[nH]cc(C(=O)NC4CCCC4)c3n2)CC1 | -4 | -3 | -6 | 6 | 0 | -5
Cc1ccccc1OCCSCc1nc2ccccc2[nH]1 | -8 | -4 | -14 | 66* | -4 | -11
CSc1nc(N)nc(SCCS(=O)(=O)c2ccc(Cl)cc2)c1C#N | -12 | -7 | -19 | -9 | -3 | -8
CNC(=S)N1N=C(c2ccc(C)cc2)CC1c1ccc(Br)cc1 (configuration not stated) | -8 | 0 | -11 | -10 | 0 | -7
O=C(Nc1ccccc1C(=O)O)c1ccc(Br)c(S(=O)(=O)NCc2ccccc2)c1 | -2 | -1 | -7 | 31* | 2 | 0
COCCCn1c(N)c(-c2nc3ccccc3n2C)c2nc3ccccc3nc21 | -2 | -1 | -8 | 44* | 4 | -3
O=C(Nc1nnc(SCc2ccc(F)cc2)s1)c1ccc2c(c1)C(=O)N(c1ccccc1Cl)C2=O | -6 | -7 | -7 | 44* | -1 | -3
Cc1ccc(-n2ccc(=O)c(-c3ccnc(SCc4cccc(Cl)c4)n3)n2)cc1 | 74* | 12 | 56* | -4 | 15 | 79*
CSc1ncc(Cl)c(C(=O)Nc2cccc(C)c2)n1 | -11 | -6 | -5 | 3 | -4 | -6
Cc1cc(C)c2c(N)c3cccc(C)c3nc2n1 | 21 | 0 | -2 | -29 | 0 | -5
O=c1[nH]n2c(=O)c3c([nH]c2c1N=Nc1cccc(Cl)c1)CCC3 | 2 | 0 | -1 | 34* | 0 | 1
Cc1ccc(OC(=O)c2ccc3snnc3c2)cc1 | 81* | 14 | 62* | 16 | 11 | 81*
CCC(/C=C1\Sc2ccc(OC)cc2N1CC)=C\c1sc2ccc(OC)cc2[n+]1CCCS(=O)(=O)[O-] | 4 | 3 | -1 | 2 | 1 | 5
Cc1cc2nc(/C(C#N)=C/c3ccncc3)[nH]c2cc1C | 34 | 39 | 38 | -6 | 47* | 44*
SMILES | Bcl-B Bim block | Bcl-XL Bim block | Bfl-1 Bim block | Arbovirus anti | Bcl-W Bim block | Bim-Bcl-2
COc1ccc(N2C(=O)c3ccccc3C2=O)cc1 | -5 | -4 | -6 | 2 | -4 | -2
OCC1(CCCc2ccccc2)CCN(C2CCSCC2)CC1 | -2 | -4 | -5 | -6 | -3 | -5
O=C(O)c1ccc(-c2nc(-c3ccc(Cl)cc3Cl)cs2)cc1 | -3 | -3 | -5 | 13 | 0 | -2
CC(C)(C)C1CCc2c(sc(NC(=O)C3CC=CCC3C(=O)O)c2C#N)C1 (configuration not stated) | 0 | -1 | -2 | 36* | -5 | -2
O=C(c1ccccc1NS(=O)(=O)c1ccc(F)cc1)N1CCCC1 | -9 | -13 | -16 | 0 | -1 | -14
COc1ccc2oc3cc(C)[n+]([O-])c(-c4ccc(Cl)cc4)c3c2c1 | -7 | -5 | -1 | 45* | -1 | -3
CCOC(=O)c1ccc(N2C(=O)C3C(/C=C/c4ccccc4)OC4(C(=O)c5ccccc5C4=O)C3C2=O)cc1 (configuration not stated) | 0 | 0 | 1 | 73* | 0 | 1
Cc1c(N/C(=N/S(=O)(=O)c2ccc(F)cc2)c2ccccc2)c(=O)n(-c2ccccc2)n1C | 0 | -5 | 5 | 0 | -1 | -4
CC(C)Oc1ccc(-c2nn(-c3ccccc3)cc2/C=c2\sc3ncnn3c2=O)cc1 | 4 | 4 | 1 | 34* | 3 | 0
N#C/C(=C\c1ccc(-c2cccc([N+](=O)[O-])c2)o1)c1nnc(N2CCOCC2)n1-c1ccccc1 | -6 | -1 | -1 | -12 | 3 | -2
Cc1ccc(-c2csc3ncnc(NS(=O)(=O)c4ccc(Cl)cc4)c23)cc1 | -8 | -12 | -6 | 46* | -5 | -7
Cc1nc2c(c3c1[nH]c1ccccc13)C(O)CC(C)(C)C2 (configuration not stated) | -1 | -5 | -2 | 54* | -1 | -1
CCOCCCNC(=S)NCCNc1nc2c(C)cccc2cc1C#N | -15 | -11 | -16 | 31* | -5 | -14
O=C(Nc1sc2c(c1C(=O)O)CCCC2)c1cccs1 | 3 | 6 | 4 | 48* | 1 | 7
CC(C)CCN1CCN(CC(c2ccccc2)c2ccccc2)CC1CCO (configuration not stated) | -4 | -3 | -5 | -11 | -1 | -1
CSc1cccc(CN2CCN(CCC(C)C)C(CCO)C2)c1 (configuration not stated) | -10 | -9 | -5 | -7 | -6 | -6
CC1=CSC2=NC(=O)/C(=C\c3cccn3-c3ccccc3)C(=N)N12 | -3 | -2 | 2 | -3 | -1 | -2
